# Laboratory results published in paper PMC11062922 (Nature Chemical Biology, 2023).
# Like-named read-outs stand apart in the source and are kept apart here.
# Assays:
# Parameters in all cases: species or system human, MV4-11 + K-562 + COLO205 + SK-N-BE2 + OVCAR-8
# ATR = conditions: read-out: apparent Kd, compound concentrations: 100 nM and 1000 nM (sheet 'Samples'), n = 1
# DJA1 = system: T1, DJA1; conditions: read-out: apparent Kd, n = 1
# T1 construct: gene DNAJA1
# FRK = conditions: read-out: apparent Kd; compound concentrations: 100 nM and 1000 nM (sheet 'Samples'), CATDS: 1.6945625051929199E-2; n = 1
# FYN = conditions: read-out: apparent Kd; compound concentrations: 100 nM and 1000 nM (sheet 'Samples'), CATDS: 1.7018948843541101E-2; n = 1
# IRAK4 = conditions: read-out: apparent Kd, n = 1
# MAP2K1 = conditions: read-out: apparent Kd, n = 1
# NLK = conditions: read-out: apparent Kd, n = 1
# STK26 = conditions: read-out: apparent Kd, compound concentrations: 100 nM and 1000 nM (sheet 'Samples'), n = 1
# JAK1 = conditions: read-out: apparent Kd, compound concentrations: 100 nM and 1000 nM (sheet 'Samples'), n = 1
# MAP4K1 = conditions: read-out: apparent Kd, compound concentrations: 100 nM and 1000 nM (sheet 'Samples'), n = 1
# NQO2 = conditions: read-out: apparent Kd, n = 1
# CDK6 = conditions: read-out: apparent Kd, n = 1
# ACAD11 = conditions: read-out: apparent Kd, n = 1
# PIK3CA = conditions: read-out: apparent Kd, compound concentrations: 100 nM and 1000 nM (sheet 'Samples'), n = 1
# CDC7 = conditions: read-out: apparent Kd, compound concentrations: 100 nM and 1000 nM (sheet 'Samples'), n = 1
# PRKCB = conditions: read-out: apparent Kd, n = 1
# ULK3 = conditions: read-out: apparent Kd, compound concentrations: 100 nM and 1000 nM (sheet 'Samples'), n = 1
# CDK5 = conditions: read-out: apparent Kd; compound concentrations: 100 nM and 1000 nM (sheet 'Samples'), CATDS: 6.6467271298615597E-3; n = 1
# [1] = compound concentrations:100 nM and 1000 nM (sheet 'Samples')
structure (smiles),measurement,setting,value
CCn1c(-c2cccnc2O)nc2cnccc21 [SB-736715],potency estimated from few doses,ATR; CATDS: 1.78741670317108E-2,919 nM
same,potency estimated from few doses,"DJA1; compound concentrations: 100 nM and 1000 nM (sheet 'Samples'), CATDS: 1.9156343081097999E-2",812 nM
same,potency estimated from few doses,FRK,1010 nM
same,potency estimated from few doses,FYN,1010 nM
same,potency estimated from few doses,"IRAK4; compound concentrations: 100 nM and 1000 nM (sheet 'Samples'), CATDS: 1.2053772539955101E-2",2160 nM
same,potency estimated from few doses,"MAP2K1; compound concentrations: 100 nM and 1000 nM (sheet 'Samples'), CATDS: 1.2472945477492101E-2",1980 nM
same,potency estimated from few doses,"NLK; compound concentrations: 100 nM and 1000 nM (sheet 'Samples'), CATDS: 1.3463251782528499E-2",1640 nM
same,potency estimated from few doses,STK26; CATDS: 1.4283028006721699E-2,1440 nM
COc1cc[nH]c1/C=C1\C(=O)Nc2ccc(F)c(C#CC3(O)CCNCC3)c21.Cl [RO0282986-001],potency estimated from few doses,"DJA1; compound concentrations: 100 nM and 1000 nM (sheet 'Samples'), CATDS: 9.7728158080224396E-3",1450 nM
same,potency estimated from few doses,"IRAK4; compound concentrations: 100 nM and 1000 nM (sheet 'Samples'), CATDS: 1.1177652842318E-2",889 nM
same,potency estimated from few doses,JAK1; CATDS: 1.5080552204992799E-2,391 nM
same,potency estimated from few doses,"MAP2K1; compound concentrations: 100 nM and 1000 nM (sheet 'Samples'), CATDS: 1.0458763538178499E-2",1120 nM
same,potency estimated from few doses,MAP4K1; CATDS: 1.0790478017061501E-2,1000 nM
same,potency estimated from few doses,"NQO2; compound concentrations: 100 nM and 1000 nM (sheet 'Samples'), CATDS: 1.2433043587811299E-2",644 nM
c1cnn2ncc(-c3ccnc(Nc4ccc5c(c4)OCCO5)n3)c2c1 [GW806290X],potency estimated from few doses,"CDK6; compound concentrations: 100 nM and 1000 nM (sheet 'Samples'), CATDS: 2.20968603607638E-2",1390 nM
same,potency estimated from few doses,"MAP2K1; compound concentrations: 100 nM and 1000 nM (sheet 'Samples'), CATDS: 2.0774102889224599E-2",1730 nM
Cc1cc(-c2ccnc(Nc3cccc(C#N)c3)n2)cc(C)c1O [GSK1440913A],potency estimated from few doses,"ACAD11; compound concentrations: 100 nM and 1000 nM (sheet 'Samples'), CATDS: 0.11808512095338899",425 nM
CCN(CC)Cc1ccc(Nc2nccc(-c3cnn4ncccc34)n2)cc1 [GW780056X],potency estimated from few doses,"CDK6; compound concentrations: 100 nM and 1000 nM (sheet 'Samples'), CATDS: 6.8164228175802102E-2",83.2 nM
same,potency estimated from few doses,"NQO2; compound concentrations: 100 nM and 1000 nM (sheet 'Samples'), CATDS: 3.67642918881117E-2",274 nM
CS(=O)(=O)Nc1cccc(-c2ccc3c(NC(=O)C4CC4)n[nH]c3c2)c1 [SB-742864],potency estimated from few doses,"DJA1; compound concentrations: 100 nM and 1000 nM (sheet 'Samples'), CATDS: 0.110016860770891",1630 nM
COc1cc(Nc2nccc(-c3cnn4ncccc34)n2)cc(OC)c1 [GW801372X],potency estimated from few doses,STK26; CATDS: 1.6966130459451799E-2,2340 nM
CN(c1ccc(NC(=O)NCCN2CCOCC2)cc1)c1ccnc(Nc2ccc(CS(C)(=O)=O)cc2)n1.Cl [GW830365A],potency estimated from few doses,PIK3CA; CATDS: 0.11596893366526,201 nM
O=C1N=C(NCc2cccs2)O/C1=C\c1ccc2ncccc2c1 [RO4624208-000],potency estimated from few doses,CDC7; CATDS: 4.51819013017992E-2,2100 nM
CNCc1ccc(-c2cc(-c3nc(-c4ccc(S(=O)(=O)C(C)C)cc4)cnc3N)on2)cc1 [VE-822],potency estimated from few doses,ACAD11; [1],321 nM
same,potency estimated from few doses,ATR; CATDS: 0.44999345055434797,7.76 nM
same,potency estimated from few doses,MAP2K1; [1],2120 nM
Cc1ccccc1C1=C(c2cn(C)c3ccccc23)C(=O)NC1=O [RO0317612-000],potency estimated from few doses,"DJA1; compound concentrations: 100 nM and 1000 nM (sheet 'Samples'), CATDS: 0.15228633777300399",952 nM
CS(=O)(=O)Nc1ccc(-c2ccnc3[nH]ccc23)cc1 [GSK993273A],potency estimated from few doses,ACAD11; [1],1040 nM
same,potency estimated from few doses,MAP2K1; [1],1720 nM
CNCC#Cc1c(F)ccc2c1/C(=C/c1[nH]ccc1OC)C(=O)N2.Cl [RO0281601-001],potency estimated from few doses,"CDK6; compound concentrations: 100 nM and 1000 nM (sheet 'Samples'), CATDS: 2.2252804154739798E-2",1820 nM
same,potency estimated from few doses,JAK1; CATDS: 3.3581024780386999E-2,520 nM
same,potency estimated from few doses,MAP4K1; CATDS: 2.76705176427572E-2,879 nM
CCn1c(-c2nonc2N)nc2c(C#CC(C)(C)O)nc(O[C@@H](CN)c3ccccc3)cc21.O=C(O)C(F)(F)F [GSK1007102B],potency estimated from few doses,PRKCB; [1],111 nM
O=C1N=C(NCCCc2ccccc2)S/C1=C\c1ccc2ncccc2c1 [RO4493941-000],potency estimated from few doses,PIK3CA; CATDS: 0.11301780685695401,241 nM
COC(=O)c1cccc(NC(=O)NC2CCN(c3ccnc(Nc4cc(OC)c(OC)c(OC)c4)n3)C2)c1 (centres unmarked) [GSK1379767A],potency estimated from few doses,"MAP2K1; compound concentrations: 100 nM and 1000 nM (sheet 'Samples'), CATDS: 9.4958067467462701E-2",2010 nM
c1ccc(-c2n[nH]cc2Nc2ccnc3ccccc23)nc1 [GW694077X],potency estimated from few doses,"ACAD11; compound concentrations: 100 nM and 1000 nM (sheet 'Samples'), CATDS: 2.4414312635225699E-2",1600 nM
same,potency estimated from few doses,"NQO2; compound concentrations: 100 nM and 1000 nM (sheet 'Samples'), CATDS: 2.8699790095599101E-2",903 nM
same,potency estimated from few doses,PIK3CA; CATDS: 4.8537913419409703E-2,212 nM
COc1cc(Nc2nccc(N3CCC(NC(=O)c4cccc(NC(C)=O)c4)C3)n2)cc(OC)c1OC (centres unmarked) [GSK1379754A],potency estimated from few doses,ULK3; CATDS: 9.2169068852455793E-2,1390 nM
NC(=O)c1cc(-c2ccccc2)cc2c(C3CCNCC3)c[nH]c12 [GSK301362A],potency estimated from few doses,DJA1; [1],1130 nM
O=C(O)C(F)(F)F.O=C(O)C(F)(F)F.O=c1[nH]ccc2nc(N[C@@H]3CCCNC3)nc(Nc3ccc(S(=O)(=O)N4CCOCC4)cc3)c12.O=c1[nH]ccc2nc(N[C@@H]3CCCNC3)nc(Nc3ccc(S(=O)(=O)N4CCOCC4)cc3)c12 [GSK2177277A],potency estimated from few doses,CDC7; CATDS: 4.24338957308735E-2,14.6 nM
same,potency estimated from few doses,CDK5,1280 nM
same,potency estimated from few doses,"DJA1; compound concentrations: 100 nM and 1000 nM (sheet 'Samples'), CATDS: 6.2286028327955796E-3",1850 nM
same,potency estimated from few doses,MAP4K1; CATDS: 2.52445457055663E-2,34.1 nM
same,potency estimated from few doses,"PRKCB; compound concentrations: 100 nM and 1000 nM (sheet 'Samples'), CATDS: 6.2704651327109501E-3",1770 nM
same,potency estimated from few doses,ULK3; CATDS: 1.28018633148979E-2,140 nM
CN(C)CC(O)COc1ccc(Nc2nccc(-c3cnn4nc(N5CCOCC5)ccc34)n2)cc1 (centres unmarked) [GW767488X],potency estimated from few doses,CDK6; [1],1050 nM
same,potency estimated from few doses,IRAK4; [1],1630 nM
same,potency estimated from few doses,NLK; [1],2180 nM
same,potency estimated from few doses,NQO2; [1],1230 nM
